About 1,100 (1.7%) of roughly 63,000 compounds were called active. The sample holds actives, similar compounds and a random draw of the others, so the mix is not that of the screen. Cut-off read from the data, not from the text of the source: active = cytotoxicity above about 50%; inactive = the rest. Results with a measured potency or affinity are listed apart.
Experiment: cytotoxicity in HPDE-C7 cells, cell-based, fluorescence, HTS (AID 430);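 note: cells exposed to compound for 48 hours before viability readout; 0% = vehicle and 100% = reference cytotoxic drug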
Conditions: HPDE-C7 pancreatic duct cells viability, at 10 µM, active compounds read high

SMILES	cytotoxicity
Cc1ccc(-c2[nH]c(=O)n3ccncc23)s1	-9.9% (inactive)
COc1ccc(-c2nnc(-c3cccs3)o2)cc1OC	-10.3% (inactive)
Cc1cc(C)nc(NCCCc2ccccc2)n1	-5.9% (inactive)
COc1ccccc1NCCC(=O)OCC(=O)Nc1ccc(Cl)cn1	10.3% (inactive)
Cc1nc(NC(=O)CSc2nc3cccnc3n2C2CCCCC2)sc1C	9.2% (inactive)
CN(C)C(=O)COn1c(SCC(=O)N(C)C)nc2ccccc2c1=O	-6.6% (inactive)
Cc1cc(C)c(C#N)c(SCS(=O)c2ccc(C(C)(C)C)cc2)n1 (centres undefined)	-4.8% (inactive)
COc1ccc(NC2=CC(=O)CC(C)(C)C2)cc1OC	-19.2% (inactive)
COc1cccc(C2=NOC(C(=O)NC(C)(C)C)C2)c1 (centres undefined)	-11.2% (inactive)
Cc1ccc(C(N)=O)cc1S(=O)(=O)Nc1cccc(C)c1C	18.4% (inactive)
Cc1cc(C(=O)Nc2ccc(S(=O)(=O)N3CCCC3)cc2)cs1	-11.4% (inactive)
CCOC(=O)COn1c(=O)c[n+]([O-])c2ccccc21	-1.5% (inactive)
COC(=O)C1=C(C)N(c2ccc(F)c(Cl)c2)C(=O)C1	-5.3% (inactive)
COc1ccc2cc(CN(Cc3ccco3)Cc3nnnn3C3CCCCC3)c(=O)[nH]c2c1	23.1% (inactive)
COc1ccc(C(=O)OCC(=O)NCc2ccco2)cc1OC	-14.8% (inactive)
CCOc1ccccc1-c1nn2c(Cc3ccccc3)nnc2s1	-4.2% (inactive)
COc1ccccc1NC(=O)c1cc(Sc2nncn2C)nc2ccccc12	4.7% (inactive)
Oc1ccc(-c2nc(-c3ccc(O)c(O)c3)cs2)cc1	73.5% (active)
CN(C)c1ccc(CNC(=O)C2CCN(S(=O)(=O)c3ccc4c(c3)CCC(=O)N4)CC2)cc1	3.1% (inactive)
COC(=O)C1=C(N)Oc2cc(C)oc(=O)c2C1c1ccncc1 (centres undefined)	0.6% (inactive)
O=C(c1ccco1)N1CCN(c2c(-c3ccccc3)c3cc(Cl)ccc3[nH]c2=O)CC1	83.6% (active)
O=C(CSc1nc2ccccc2s1)NC(=O)NCc1ccco1	82.9% (active)
CN1CCN(c2nc(-c3ccccc3)c3cc(Cl)ccc3n2)CC1	4.2% (inactive)
CCC(=O)Nc1c(C#N)c2nc3ccccc3nc2n1C1CCCCC1	2% (inactive)
c1cncc(-c2nn3cnnc3s2)c1	3.2% (inactive)

SMILES	cytotoxicity
COc1ccc(CNC(=O)C2CCCN(S(=O)(=O)c3cnc[nH]3)C2)cc1 (centres undefined)	-4.6% (inactive)
O=C1c2ccccc2-c2nccnc21	-15.6% (inactive)
COc1ccccc1N1CCN(C(=O)c2cc3n(n2)C(C(F)(F)F)CC(c2ccco2)N3)CC1 (centres undefined)	-21.5% (inactive)
O=C(Nc1ccc2c(c1)OCCO2)C1CCN(S(=O)(=O)c2ccc(Br)s2)CC1	6.5% (inactive)
COc1ccc(C(=O)CCN2CCCCCC2)cc1	19.8% (inactive)
N#CCCn1c(-c2nonc2NC(=O)c2ccccc2Cl)nc2ccccc21	41.9% (inactive)
COc1ccccc1-c1cc(C(=O)NCc2ccc(Cl)cc2)no1	-15.3% (inactive)
CCCS(=O)(=O)c1c(S(=O)(=O)CCC)c2ccccn2c1C(=O)OC	-3.7% (inactive)
Cc1ccccc1-n1c(C)nc2ccccc21	-11.6% (inactive)
O=C(NCc1cccnc1)C1CC(c2ccc(F)cc2)=NO1 (centres undefined)	-10.8% (inactive)
CN1C(=O)C2(c3ccccc31)N(C)CC(c1ccccn1)C21SC(=S)N(Cc2ccco2)C1=O (centres undefined)	-9.5% (inactive)
CCOc1ccc(OCC)c(S(=O)(=O)N2CCCCC2C)c1 (centres undefined)	-8.3% (inactive)
C(=C\c1ccccc1)/CSc1nnc(-c2cnccn2)n1Cc1ccco1	-10.9% (inactive)
CC1CCN(C(=O)c2ccc(COc3ccccc3Cl)o2)CC1	-8.9% (inactive)
Cc1cc(NCCCN2CCOCC2)n2ncc(-c3ccc(Cl)cc3)c2n1	11.9% (inactive)
Cc1cc(C)n2nc(C(=O)NCc3ccco3)nc2n1	11.2% (inactive)
COc1ccc(CCN2CC(C(=O)O)CC2=O)cc1 (centres undefined)	1.2% (inactive)
CC(c1ccco1)N(C(=O)CSc1ccc(Br)cc1)c1ccccn1 (centres undefined)	9.1% (inactive)
COc1cccc(N2CCN(C(=O)c3[nH]c(C)c(C(C)=O)c3C)CC2)c1	53.6% (active)
O=C(NC1CCCCC1)C1CC(=O)N(c2ccc(Cl)cc2)C1 (centres undefined)	-9.5% (inactive)
Cc1ccc(NS(=O)(=O)c2cccc(C(=O)Nc3cc(C)on3)c2)cc1	-4.8% (inactive)
CCN1CCN(c2ncc3c(n2)CC(c2cc(OC)c(OC)c(OC)c2)CC3=O)CC1 (centres undefined)	58.9% (active)
CCNc1sc(C(=O)c2cccs2)c(N)c1-c1nc2ccccc2s1	73.7% (active)
Cc1ccc(C2CC(=O)c3cnc(N4CCN(c5ccccc5)CC4)nc3C2)cc1 (centres undefined)	9.3% (inactive)
COc1cc(S(=O)(=O)N2CCN(c3ccccc3)CC2)ccc1Cl	-12.6% (inactive)

SMILES	cytotoxicity
Cc1ccc(S(=O)(=O)Nc2cccc(-c3cn4ccsc4n3)c2)cc1	52.4% (active)
CCCCn1c2nc3ccccc3nc2c2c(=O)n(C(C)CC)cnc21 (centres undefined)	-10.4% (inactive)
CC(OC(=O)C1CCN(S(=O)(=O)c2ccccc2)CC1)C(=O)Nc1ncc(Cl)cc1Cl (centres undefined)	-0.7% (inactive)
OCC(CO)(CO)N=Cc1cc(Br)ccc1O	8.1% (inactive)
CCOC(=O)c1csc(NC(=O)CSc2nnnn2-c2ccc(OCC)cc2)n1	-21.4% (inactive)
COc1cccc(CNc2nc3ccccc3n2CCN2CCCCC2)c1	11.1% (inactive)
Oc1c(CN2CCOCC2)cc(COCc2ccccc2)c2cccnc12	60.7% (active)
Cc1cc(C)n(-c2cccc3cccnc23)n1	-7% (inactive)
CCN1C(=O)CC(N2CCC(C(=O)OC)CC2)C1=O (centres undefined)	-6.2% (inactive)
Nc1ccc(-c2nc3ccccc3[nH]2)cc1	-5.6% (inactive)
Oc1ccc(CNc2ccc(F)cc2)c2cccnc12	45.3% (inactive)
COc1ccccc1S(=O)(=O)Cc1ccc(C(=O)N2CCN(c3ccccc3)CC2)o1	-24.2% (inactive)
O=C(CCc1nc2ccccc2c(=O)[nH]1)OCc1nnc(-c2ccccc2)o1	8.5% (inactive)
Cc1ccc(C2C=C(c3ccccc3OC(F)F)Nc3ncnn32)cc1 (centres undefined)	-8.7% (inactive)
CCOC(=O)c1[nH]c2ccc(F)cc2c1NC(=O)C(C)N1CCc2cc(OC)c(OC)cc2C1 (centres undefined)	58.6% (active)
CC[C@H](C)C(=O)O[C@H]1C[C@@H](C)C=C2C=C[C@H](C)[C@H](CC[C@@H]3C[C@@H](O)CC(=O)O3)[C@H]21	57.6% (active)
Cc1ccc2c(c1)-c1ccccc1S(=O)(=O)N2	10.1% (inactive)
CCOC(=O)c1[nH]c(C)c(C(=O)Nc2ccc(C)c(C)c2)c1C	8.5% (inactive)
O=C(NCCOC(=O)c1ccc(Cl)c(S(=O)(=O)N2CCCCC2)c1)c1ccncc1	-9.8% (inactive)
O=C1C(SC(F)(F)C(F)F)=C(C(F)(F)F)OC2C3C=CC(C3)C12 (centres undefined)	3.6% (inactive)
NC1=NC(=O)CC(C(=O)NCc2ccccc2)S1 (centres undefined)	-6.8% (inactive)
O=C(c1ccco1)N1CCN(c2ncnc3c2cnn3-c2ccccc2)CC1	-6.3% (inactive)
COc1cc(C(=O)NCc2nnc(SCC(=O)N3CCC(C)CC3)o2)cc(OC)c1OC	-2.5% (inactive)
CCN(CC)C(C(=O)Nc1ccc2c(c1)OCO2)c1ccccc1 (centres undefined)	5% (inactive)
C=CCn1c(C)cc(C(=O)CSc2nnc(Cc3ccccc3)o2)c1C	-20.7% (inactive)

SMILES	cytotoxicity
COc1ccc2c(C)cc(=O)oc2c1C	0.6% (inactive)
N#CC1=C(N)S[C@H](C(=O)C23CC4CC(CC(C4)C2)C3)[C@H]1c1ccncc1	-14.7% (inactive)
CCSc1nc2c(c(=O)[nH]c(=O)n2C)n1CC(O)COc1ccccc1C (centres undefined)	-1.3% (inactive)
O=S(=O)(NCCc1csc(-c2ccccc2)n1)c1ccc2c(c1)OCCO2	6.2% (inactive)
O=C1C(=O)N(Cc2ccco2)C(c2cccc(Cl)c2)/C1=C(\O)c1ccc2c(c1)OCCO2 (centres undefined)	3.5% (inactive)
COc1ccccc1-c1nc(-c2cccc(C)c2)no1	9.9% (inactive)
CCc1nnc(NC(=O)c2ccc(S(=O)(=O)N3CCCCC3C)cc2)s1 (centres undefined)	-15% (inactive)
Oc1ccccc1-c1nc(NCC2CCCO2)c2ccccc2n1 (centres undefined)	46.8% (inactive)
O=c1oc2ccccc2n1CSc1nc2ccccc2s1	-4% (inactive)
CN(C(=O)C12CC3CC(CC(C3)C1)C2)C1CCS(=O)(=O)C1 (centres undefined)	-5.1% (inactive)
O=C(c1cc(-c2ccco2)on1)N1CCN(c2ccccc2)CC1	13.6% (inactive)
CCN(C(=O)CSc1nc2nc(C)cc(C)n2n1)c1ccccc1	-4% (inactive)
CCOC(=O)C1=C(N)n2c(s/c(=C\c3cccnc3)c2=O)=C(C(=O)OCC)C1c1cccnc1 (centres undefined)	-31.3% (inactive)
Cc1cc(C)c2c(c1)cc(C)c1nnc(SCC(=O)Nc3cc(C)on3)n12	20.4% (inactive)
CCc1cc2c(=O)c(-c3ccc4c(c3)OCCO4)coc2cc1OC(=O)c1ccco1	56.6% (active)
COc1cc(C2CC(=O)c3c([nH]c(C(=O)OCCOC(C)C)c3C)C2)cc(OC)c1OC (centres undefined)	2.4% (inactive)
C=CCn1c(SCc2csc(C)n2)nc2sc3c(c2c1=O)CCCCC3	4.7% (inactive)
Cc1ccnc(SCC(=O)O)n1	-31.8% (inactive)
CN(C)c1ccc(-c2nn3c(-c4ccncc4)nnc3s2)cc1	-9.1% (inactive)
Cc1ccc(-c2ccc(=O)n(CCC(=O)NCCN3CCCCC3C)n2)cc1 (centres undefined)	5.1% (inactive)
COc1ccccc1C(=O)NCCn1cc(SCC(=O)Nc2nnc(C)s2)c2ccccc21	-8% (inactive)
COc1ccc(C)cc1NS(=O)(=O)c1ccc(NS(=O)(=O)c2ccc(NC(C)=O)cc2)cc1	-5.6% (inactive)
COc1cccc(C2=CC(c3ccc(OC)c(OC)c3OC)n3nnnc3N2)c1 (centres undefined)	-3.9% (inactive)
CCNC(=O)C1CC(=O)N(Cc2ccc3c(c2)OCO3)C(=Nc2ccc(OCC)cc2)S1 (centres undefined)	-4.1% (inactive)

— PubChem BioAssay AID430 (Sanford-Burnham Center for Chemical Genomics, 2006)
